Consider nine molecules from PubChem BioAssay (NCI).

The structures appear in SMILES notation. About 83,000 compounds went through this panel and 20% of them were active in at least one assay; those are over-represented in the sample as a whole.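 Testing used 96-well plates and a 48-hour single-concentration exposure. Example: -40 means 40% of the starting cells died.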 Values without a mark were called inactive. Activity calls are given as the source filed them. How the source made its calls: active means growth percent below 10; inactive means the rest.

Some test systems named below: SR leukemia; RPMI-8226 leukemia; OVCAR-8 ovarian; OVCAR-5 ovarian; OVCAR-4 ovarian; SK-OV-3 ovarian; IGROV1 ovarian; OVCAR-3 ovarian; HS 578T breast; NCI/ADR-RES ovarian; T-47D breast; BT-549 breast; MDA-MB-435 melanoma; SW-620 colon; HCT-116 colon; HCC-2998 colon; KM12 colon; MCF7 breast.
Holding throughout (test): NCI-60 one-dose screen, 48 h (100 = growth as untreated, 0 = no growth, -100 = all killed)
Conditions in all cases: 10 µM unless noted

For `O=C(/C=C/c1ccc([N+](=O)[O-])cc1)c1cccc(Nc2nc(Nc3ccccc3)nc(Nc3ccccc3)n2)c1`, the growth in the assay on SR leukemia was 55.8%; in the assay on RPMI-8226 leukemia, -60.2% (active); in the assay with OVCAR-8 ovarian, 70.5%; with OVCAR-5 ovarian it was 74.7%; in the assay on OVCAR-4 ovarian it was 79.8%; in the assay with SK-OV-3 ovarian, 81%. The growth was 52% in the assay with IGROV1 ovarian; 72.6% with OVCAR-3 ovarian; 70.2% in the assay on HS 578T breast; 67.9% in the assay with NCI/ADR-RES ovarian; 47.1% in the assay with T-47D breast; 87.7% in the assay with BT-549 breast. Besides, the growth with MDA-MB-435 melanoma is 91.7%; in the assay on SW-620 colon, 67.6%; in the assay with HCT-116 colon, -11.9% (active); in the assay on HCC-2998 colon, 46.1%; in the assay with KM12 colon, 81.1%.
Take `C#CCOC(=O)C(N)CSSCC(N)C(=O)O` (stereo not drawn): the growth in the assay on SR leukemia was 96.1%; in the assay on RPMI-8226 leukemia, 103%; in the assay with OVCAR-8 ovarian, 111%; in the assay with OVCAR-5 ovarian it was 84.4%; in the assay on OVCAR-4 ovarian, 95.9%; with SK-OV-3 ovarian, 109%. Also, the growth was 99.5% with IGROV1 ovarian; 112% in the assay with OVCAR-3 ovarian; 107% in the assay on HS 578T breast; 101% with NCI/ADR-RES ovarian; 100% in the assay on T-47D breast; 104% in the assay on BT-549 breast. Moreover, the growth was 89.1% in the assay on MDA-MB-435 melanoma; 85% in the assay on SW-620 colon; 91.8% in the assay with HCT-116 colon; 101% in the assay on HCC-2998 colon; 108% in the assay on KM12 colon.
In the case of `CC1OC(C(=O)N2CCN(CCO)CC2)CC1COC1CCCCC1` (stereo not drawn), the growth is 88% [50 µM] in the assay on SR leukemia; 96.3% [50 µM] with RPMI-8226 leukemia; 99.2% [50 µM] with OVCAR-8 ovarian; 104% [50 µM] in the assay on OVCAR-5 ovarian; 104% [50 µM] in the assay on OVCAR-4 ovarian; 97.9% [50 µM] in the assay on SK-OV-3 ovarian. The growth in the assay on IGROV1 ovarian was 98% [50 µM]; in the assay on OVCAR-3 ovarian it was 96.7% [50 µM]; in the assay on HS 578T breast, 87.2% [50 µM]; in the assay on NCI/ADR-RES ovarian it was 93% [50 µM]; with T-47D breast, 94.6% [50 µM]; in the assay on MDA-MB-435 melanoma it was 103% [50 µM]. Further, the growth in the assay with SW-620 colon is 101% [50 µM]; in the assay with MCF7 breast, 103% [50 µM]; with HCT-116 colon, 97% [50 µM]; in the assay with HCC-2998 colon it was 109% [50 µM]; with KM12 colon, 101% [50 µM].
As to `COc1ccc(C(c2cc(OC)c(OC)c(OC)c2)n2cncn2)cc1O` (stereo not drawn), the growth is 7.03% (active) in the assay on SR leukemia; 20.7% in the assay on RPMI-8226 leukemia; 13.4% in the assay with OVCAR-8 ovarian; 73% with OVCAR-5 ovarian; 72.1% in the assay with OVCAR-4 ovarian; 20.3% in the assay on SK-OV-3 ovarian. The growth is 49.2% with IGROV1 ovarian; 1.74% (active) in the assay with OVCAR-3 ovarian; 31.3% in the assay on HS 578T breast; 1.8% (active) with NCI/ADR-RES ovarian; 35% in the assay with T-47D breast; -46.2% (active) in the assay with MDA-MB-435 melanoma. In addition, the growth is 29.1% with SW-620 colon; 17.9% in the assay with MCF7 breast; 7.25% (active) in the assay on HCT-116 colon; 25.3% with HCC-2998 colon; 21.8% in the assay on KM12 colon.
In the case of `C=C1CC[C@@H]2[C@](C)(COC(C)=O)[C@H](OC(C)=O)CC[C@@]2(C)[C@@H]1CC(Nc1ccc(S(=O)(=O)Nc2nccc(C)n2)cc1)C1=CCOC1=O` (stereo partly drawn), the growth in the assay with SR leukemia is 0.793% (active); in the assay on RPMI-8226 leukemia, -5.56% (active); with OVCAR-8 ovarian it was 10.5%; with OVCAR-5 ovarian, 26.9%; in the assay on OVCAR-4 ovarian it was 32.3%; with SK-OV-3 ovarian it was 101%. The growth is 25.8% with IGROV1 ovarian; -45% (active) with OVCAR-3 ovarian; 68.6% in the assay on HS 578T breast; 20.9% in the assay with NCI/ADR-RES ovarian; 69.1% in the assay with T-47D breast; 0.231% (active) with MDA-MB-435 melanoma. The growth is -49.6% (active) in the assay on SW-620 colon; 0.135% (active) in the assay with MCF7 breast; -32.2% (active) with HCT-116 colon; 68.2% in the assay on HCC-2998 colon; 13.2% in the assay with KM12 colon.
Regarding `NCCCCCNc1noc(Cc2c[nH]c3cc(Br)ccc23)n1`, the growth was 10.5% in the assay with SR leukemia; 4.37% (active) in the assay on RPMI-8226 leukemia; 28.4% in the assay with OVCAR-8 ovarian; 58.1% with OVCAR-5 ovarian; 46.8% in the assay with OVCAR-4 ovarian; -1.93% (active) in the assay on SK-OV-3 ovarian. Further, the growth was 34.5% in the assay with IGROV1 ovarian; -50.2% (active) in the assay with OVCAR-3 ovarian; 19.8% in the assay on HS 578T breast; -13.6% (active) in the assay on NCI/ADR-RES ovarian; 25.9% in the assay on T-47D breast; 44.9% with BT-549 breast. The growth with MDA-MB-435 melanoma is -37% (active); in the assay on SW-620 colon it was 18.6%; with HCT-116 colon, 23%; in the assay with HCC-2998 colon, 64%; in the assay with KM12 colon, 23.9%.
As for `Cc1ccc(-c2nnc(SCc3nc(N)nc(Nc4ccccc4F)n3)n2-c2ccccc2)cc1`, the growth with SR leukemia was 92.4%; in the assay with RPMI-8226 leukemia, 83.7%; in the assay on OVCAR-8 ovarian, 88%; in the assay with OVCAR-5 ovarian it was 95.9%; in the assay on OVCAR-4 ovarian, 86.7%; in the assay on SK-OV-3 ovarian it was 102%. In addition, the growth is 81.4% in the assay on IGROV1 ovarian; 102% in the assay with OVCAR-3 ovarian; 87.1% in the assay with HS 578T breast; 98.2% with NCI/ADR-RES ovarian; 85% with T-47D breast; 99.6% in the assay on MDA-MB-435 melanoma. Besides, the growth is 93.6% in the assay on SW-620 colon; 94.9% in the assay on MCF7 breast; 98.4% with HCT-116 colon; 126% with HCC-2998 colon; 101% with KM12 colon.
As to `CNC(=O)c1cc(Oc2ccc3nc(NC(=O)c4cc(C(F)(F)F)cc(C(F)(F)F)c4)sc3c2)ccn1`, the growth with SR leukemia is 12.5%; with RPMI-8226 leukemia, 9.36% (active); in the assay with OVCAR-8 ovarian, 20.8%; with OVCAR-5 ovarian, 51.6%; with OVCAR-4 ovarian, 15.8%; in the assay on SK-OV-3 ovarian, -2.45% (active). For the same molecule, the growth is 30.9% with IGROV1 ovarian; 12% in the assay on OVCAR-3 ovarian; 32.1% in the assay on HS 578T breast; 12.9% in the assay on NCI/ADR-RES ovarian; 0.372% (active) with T-47D breast; 12.1% with MDA-MB-435 melanoma. The growth was 40.2% in the assay on SW-620 colon; 9.82% (active) in the assay on MCF7 breast; 12.4% in the assay on HCT-116 colon; 35.2% in the assay on HCC-2998 colon; 15.5% in the assay with KM12 colon.
On to `CCOC(=O)/C(=C\c1ccccc1Cl)P(=O)(OCC)OCC`, for which the growth is -0.778% (active) in the assay with SR leukemia; 7.93% (active) in the assay with RPMI-8226 leukemia; 59.1% with OVCAR-8 ovarian; 82.4% with OVCAR-5 ovarian; 75.1% with OVCAR-4 ovarian; 95.7% in the assay on SK-OV-3 ovarian. In addition, the growth is 65.7% in the assay with IGROV1 ovarian; 56.1% with OVCAR-3 ovarian; 80.3% with HS 578T breast; 44% in the assay on NCI/ADR-RES ovarian; 39.5% with T-47D breast; 57.6% with BT-549 breast. Moreover, the growth in the assay on MDA-MB-435 melanoma was 45.1%; with SW-620 colon it was 46.6%; in the assay with HCT-116 colon, 44.2%; in the assay on HCC-2998 colon it was 94.5%; with KM12 colon, 52.9%.
